Results filed as inconclusive are left out. Active and inactive are the calls of the source. The calls were made as follows, unless noted: active = hit-call score of the fitted dose curve at least 0.9, where 1 is the maximum; inactive = score below 0.9.
Molecular target: Nuclear receptor subfamily 1 group I member 3 (Homo sapiens) (UniProt Q14994)
Test: ATG_CAR_TRANS: Attagene TRANS-FACTORIAL HepG2 Assay for human Constitutive Androstane Receptor (CAR) (AID 2282969; active = hit-call score of the fitted dose curve at least 0.9, where 1 is the maximum;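 also: activators raise reporter mRNA above DMSO so AC50 marks induction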)
Details: HepG2 Attagene TRANS-FACTORIAL CAR reporter
Procedure, shortened: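 Readout is reporter mRNA induction, quantified by fluorescent primer extension and capillary electrophoresis after RT-PCR. Cells were HepG2 transiently carrying chimeric NR-Gal4 constructs with GAL4-UAS reporters, treated for 24 h; activity scored upward from DMSO.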

Sequence of Nuclear receptor subfamily 1 group I member 3 (Homo sapiens) (Q14994 whole entry, looked up): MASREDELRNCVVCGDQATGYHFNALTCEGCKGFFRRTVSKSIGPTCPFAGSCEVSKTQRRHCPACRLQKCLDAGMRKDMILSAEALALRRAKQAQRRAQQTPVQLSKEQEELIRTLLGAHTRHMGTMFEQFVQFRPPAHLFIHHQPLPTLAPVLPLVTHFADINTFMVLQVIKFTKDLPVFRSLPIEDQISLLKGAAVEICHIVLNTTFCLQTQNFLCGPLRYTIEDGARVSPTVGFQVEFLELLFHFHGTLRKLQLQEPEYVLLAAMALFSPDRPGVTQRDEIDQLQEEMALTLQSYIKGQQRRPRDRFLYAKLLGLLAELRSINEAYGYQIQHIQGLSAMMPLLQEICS

Structure (SMILES) | outcome | AC50
Nc1cccc(S(=O)(=O)c2cccc(N)c2)c1 | inactive | –
O=Nc1ccc(Nc2ccccc2)cc1 | – | 26.7 µM (active)
Cc1c(N(C)C)c(=O)n(-c2ccccc2)n1C | inactive | –
CC(C)c1ccc(C(C)C)cc1 | inactive | –
COc1c(Cl)c(Cl)c(Cl)c(Cl)c1Cl | inactive | –
CC(=O)OCCOC(C)=O | inactive | –
C=CCOC(=O)CCC1CCCCC1 | inactive | –
NC(=O)NC1NC(=O)NC1=O (stereo not drawn) | inactive | –

Molecular target: Estrogen receptor (Homo sapiens) (UniProt P03372)
Test: ATG_ERa_TRANS: Attagene TRANS-FACTORIAL HepG2 Assay for human Estrogen Receptor alpha (ERa) (AID 2282970; active = hit-call score of the fitted dose curve at least 0.9, where 1 is the maximum)
Details: HepG2 Attagene TRANS ERa GAL4 reporter, mRNA
Procedure, shortened: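 Multiplexed cell-based reporter format in HepG2: chimeric ERa-Gal4 protein drives GAL4-UAS reporter transcription. Fluorescent reporter mRNA quantified by capillary electrophoresis 24 hours after dosing; endpoint fitted as signal gain against DMSO.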

Sequence of Estrogen receptor (Homo sapiens) (P03372 whole entry, looked up): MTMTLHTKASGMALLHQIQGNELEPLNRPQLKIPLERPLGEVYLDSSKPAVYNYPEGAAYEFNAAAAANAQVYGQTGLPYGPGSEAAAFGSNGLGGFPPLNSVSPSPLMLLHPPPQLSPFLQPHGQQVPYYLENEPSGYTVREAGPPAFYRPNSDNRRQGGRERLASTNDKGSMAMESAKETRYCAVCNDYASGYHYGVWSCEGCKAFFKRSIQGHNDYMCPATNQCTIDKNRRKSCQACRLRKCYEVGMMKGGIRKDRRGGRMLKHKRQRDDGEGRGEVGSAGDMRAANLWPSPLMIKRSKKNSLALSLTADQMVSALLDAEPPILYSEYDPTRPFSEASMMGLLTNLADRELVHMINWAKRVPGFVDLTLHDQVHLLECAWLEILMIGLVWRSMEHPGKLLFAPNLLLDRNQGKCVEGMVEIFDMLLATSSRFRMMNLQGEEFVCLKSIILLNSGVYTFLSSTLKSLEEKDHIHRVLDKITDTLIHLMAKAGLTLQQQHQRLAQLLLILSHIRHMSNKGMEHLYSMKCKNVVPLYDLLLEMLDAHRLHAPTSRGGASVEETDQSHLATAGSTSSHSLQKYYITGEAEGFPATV

Structure (SMILES) | outcome | AC50
CC(C)(C)c1n[nH]c(=S)n(N)c1=O | inactive | –
COc1ccc(OC)c(OC)c1 | inactive | –
CCCCCC(=O)OCCc1ccccc1 | inactive | –
NC(N)=NC(=O)c1nc(Cl)c(N)nc1N | inactive | –
CCC(O)CO (stereo not drawn) | inactive | –
CC1(C)[C@H](C(=O)OCc2cccc(Oc3ccccc3)c2)[C@@H]1C=C(Cl)Cl | inactive | –
CCCCc1ccc(N)cc1 | – | 12.8 µM (active)
Cc1ccccc1C=O | inactive | –
Nc1cccc(S(=O)(=O)c2cccc(N)c2)c1 | inactive | –
O=C(O)CCCCCCCCCCC(=O)O | inactive | –
O=Nc1ccc(Nc2ccccc2)cc1 | – | 34.9 µM (active)
CC(C)c1ccc(C(C)C)cc1 | inactive | –

Molecular target: X-box-binding protein 1 (Homo sapiens) (UniProt P17861)
Test: ATG_Xbp1_CIS: Attagene CIS-FACTORIAL HepG2 Assay for human X-box Binding Protein 1 (XBP1) (AID 2282972)
Details: HepG2 XBP1 cis-element reporter, Attagene multiplex; actives raise or lower the signal
Procedure, shortened: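 Fluorescence-labelled cDNA fragments from reporter transcripts, separated by capillary electrophoresis, give the signal. Source: HepG2 cells transfected with promoter-driven reporter units, harvested 24 h post-dose. DMSO served as reference for bidirectional curve fitting.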

Sequence of X-box-binding protein 1 (Homo sapiens) (P17861 whole entry, looked up): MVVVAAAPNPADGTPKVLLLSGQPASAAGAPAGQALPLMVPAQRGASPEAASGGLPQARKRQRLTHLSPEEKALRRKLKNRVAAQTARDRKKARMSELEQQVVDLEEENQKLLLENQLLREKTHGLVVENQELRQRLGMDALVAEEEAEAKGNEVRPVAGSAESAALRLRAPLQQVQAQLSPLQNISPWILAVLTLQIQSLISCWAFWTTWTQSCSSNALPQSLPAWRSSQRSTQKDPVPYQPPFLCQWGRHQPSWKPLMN

Structure (SMILES) | AC50 | outcome
O=[N+]([O-])c1ccc(Nc2ccc(Nc3ccccc3)c(S(=O)(=O)O)c2)c([N+](=O)[O-])c1 | 172 µM (active) | –
CC(C)(C)c1n[nH]c(=S)n(N)c1=O | – | inactive
CC(C)[C@H]1CC[C@@H](C)CC1=O | – | inactive
COc1ccc(OC)c(OC)c1 | – | inactive
CCCCCC(=O)OCCc1ccccc1 | – | inactive
NC(N)=NC(=O)c1nc(Cl)c(N)nc1N | – | inactive
O=C(O)Cc1cccc2ccccc12 | – | inactive
OC1OC[C@@H](O)[C@H](O)[C@H]1O (stereo partly drawn) | – | inactive
CC(=O)OCc1ccc2c(c1)OCO2 | – | inactive
CCCC(=O)OCCC(C)CCC=C(C)C (stereo not drawn) | – | inactive
CCCCCCCCC=O | – | inactive
CCC(O)CO (stereo not drawn) | – | inactive
O=C1NC(=O)c2ccccc21 | – | inactive
CC1(C)[C@H](C(=O)OCc2cccc(Oc3ccccc3)c2)[C@@H]1C=C(Cl)Cl | – | inactive
CC1(C)OC[C@@H]2O[C@@]3(C(=O)O)OC(C)(C)O[C@H]3[C@@H]2O1 | – | inactive
CCCCc1ccc(N)cc1 | – | inactive
S=C(S)NCCNC(=S)S | – | inactive
OCC(CO)(CO)COCC(CO)(CO)CO | – | inactive
O=C(O)c1snc(Cl)c1Cl | 140 µM (active) | –

Structure (SMILES) | AC50 | outcome
Cc1ccc(C(C)C)cc1O | – | inactive
Nc1ccc(S(=O)(=O)O)c(N)c1 | – | inactive
CC(C)(CO)[N+](=O)[O-] | – | inactive
O=C[C@@H](O)[C@H](O)[C@H](O)CO | – | inactive
CCCC/C=C\CCCCCCCCCC=O | – | inactive
CCC(=O)OCc1ccccc1 | – | inactive
CO[Si](CCCn1c(=O)n(CCC[Si](OC)(OC)OC)c(=O)n(CCC[Si](OC)(OC)OC)c1=O)(OC)OC | – | inactive
CCCC[n+]1ccccc1 | – | inactive
C=C(C)[C@@H]1CC[C@@H](C)C[C@@H]1O | – | inactive
Cc1ccccc1C=O | – | inactive
Nc1cccc(S(=O)(=O)c2cccc(N)c2)c1 | – | inactive
O=C(O)CCCCCCCCCCC(=O)O | – | inactive
O=Nc1ccc(Nc2ccccc2)cc1 | – | inactive
Cc1c(N(C)C)c(=O)n(-c2ccccc2)n1C | – | inactive
CC(C)c1ccc(C(C)C)cc1 | – | inactive
COc1c(Cl)c(Cl)c(Cl)c(Cl)c1Cl | – | inactive
CC(=O)OCCOC(C)=O | – | inactive
C=CCOC(=O)CCC1CCCCC1 | – | inactive
NC(=O)NC1NC(=O)NC1=O (stereo not drawn) | – | inactive

Source: PubChem BioAssay (EPA / NIEHS)
